The values below come from the supplement of paper PMC8728848.

About 410 targets per protein were measured; listed, in parts, are those with the strongest signals and a random draw of the rest.

Assay in all cases: glycan array binding signal (z-score within array); higher = stronger binding
What all share (details): glycan notation: IUPAC condensed, linker removed

For one test, the target named is GlcNAc(b1-3)Gal. The procedure, abridged: (§1)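 The binding signal is a Z-score computed within each array. Data were drawn from 3228 arrays in the Consortium for Functional Glycomics database, restricted to those with a known protein sequence. Scores were averaged over arrays of the same protein sequence at different concentrations or buffers, and over linkers, and negative values can be taken as non-binding.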

For a further test, the target named is GlcNAc(b1-3)Gal(b1-4)Glc. Put shortly:
as §1

Test [1] has as its target GlcNAc(b1-3)Gal(b1-4)GlcNAc. Put shortly: as §1
The target in test [2] is GlcNAc(b1-3)[GlcNAc(b1-6)]Gal(b1-4)GlcNAc. The procedure, abridged:
as §1

Test [3] has as its target GlcNAc(b1-3)[GlcNAc(b1-6)]GlcNAc(b1-4)GlcNAc. Put shortly: as §1
In another test the target is GlcNAc3Prop(b1-4)GlcNAc. The procedure, abridged: as §1
Test [4] concerns the target Neu5Ac(a2-3)Gal(b1-4)GlcNAc(b1-3)Gal. The procedure, abridged: as §1
Test [5] deals with Neu5Ac(a2-3)Gal(b1-4)[Fuc(a1-3)]GlcNAc6S. Put shortly:
as §1

Test [6] concerns the target Neu5Ac(a2-3)Gal6S(b1-4)GlcNAc. The procedure, abridged:
as §1

In test [7] the target is Neu5Ac(a2-3)Gal6S(b1-4)[Fuc(a1-3)]GlcNAc. Put shortly: as §1
Test [8] addresses Neu5Ac(a2-3)[GalNAc(b1-4)]Gal(b1-4)Glc. The procedure, abridged:
as §1

The target of test [9] is Neu5Ac(a2-3)[GalNAc(b1-4)]Gal(b1-4)GlcNAc. The procedure, abridged:
as §1

For test [10], the target named is Neu5Ac(a2-6)Gal(b1-4)GlcNAc(b1-2)Man(a1-3)Man(b1-4)GlcNAc(b1-4)GlcNAc. The procedure, abridged:
as §1

The target in test [11] is Neu5Ac(a2-6)Gal(b1-4)GlcNAc(b1-2)Man(a1-6)Man(b1-4)GlcNAc(b1-4)GlcNAc. The procedure, abridged:
as §1

The target of test [12] is Neu5Ac(a2-8)Neu5Ac(a2-8)Neu5Ac. Put shortly: as §1
Another test addresses Neu5Ac(b1-6)GalNAc. The procedure, abridged: as §1

B1: F17aG (Escherichia coli), Q99003 (protein)
chain: MTNFYKVFLAVFILVCCNISQAAVSFIGSTENDVGPSLGSYSRTHAMDNLPFVYDTRNKIGYQNANVWHISKGFCVGLDGKVDLPVVGSLDGQSIYGLTEEVGLLIWMGDTKYSRGTAMSGNSWENVFSGWCVGANTASTQGLSVRVTPVILKRNSSARYSVQKTSIGSIRMRPYNGSSAGSVQTTVNFSLNPFTLNDTVTSCRLLTPSAVNVSLAAISAGQLPSSGDEVVAGTTSLKLQCDAGVTVWATLTDATTPSNRSDILTLTGASTATGVGLRIYKNTDSTPLKFGPDSPVKGNENQWQLSTGTETSPSVRLYVKYVNTGEGINPGTVNGISTFTFSYQ
For the molecule B1, the “glycan array binding signal (z-score)” value was determined as 3.9 with GlcNAc(b1-3)Gal; 8.79 in the test with GlcNAc(b1-3)Gal(b1-4)Glc; 4.77 in [1]; 5.68 in test [2]; 2.15 in [3]; 11.7 in the test with GlcNAc3Prop(b1-4)GlcNAc. For the same molecule, the “glycan array binding signal (z-score)” value in test [4] was -0.158; in test [5] it was 0.084; in test [6], -0.233; in test [7], -0.245; in [8], 0.025; in [9] it was -0.241. For the same molecule, the “glycan array binding signal (z-score)” value was -0.177 in test [10], -0.167 in test [11], -0.234 in test [12] and -0.34 with Neu5Ac(b1-6)GalNAc.
